Tau fluor cs – Counterscreen qHTS for Inhibitors of Tau Fibril Formation, Fluorescence Polarization; AID 1463, 2008; tau K18 P301L Alexa594 fluorescence, heparin fibrillization; 280,000 compounds, 0.93% hits; Potency, µM (series often up to 57.7 µM); further: nearly all actives have a fitted effect of over 55% in size
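Human tau K18 P301L (15 uM unlabeled, 0.24 uM Alexa 594-labeled) in 100 mM sodium acetate pH 7 with 20 uM heparin, 6 hr at 37 C. ThT 30 uM added, 1 hr ambient; Alexa 594 FP and total fluorescence read at 555/632 nm.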
ALDH1A1 inh – qHTS Assay for Inhibitors of Aldehyde Dehydrogenase 1 (ALDH1A1). AID 1030, 2008. Purified ALDH1A1, NADH fluorescence, propionaldehyde substrate. 220,000 compounds, 7.3% hits. Potency, µM (doses to about 75.3 µM), hits mostly inhibitors; active means well fitted inhibition curve with a large enough effect, not every such curve was filed as active; inconclusive means small, poorly fitted or top-dose-only effect, or another doubt; inactive means no such curve, though single readings can be large or run the other way
NPSR antag – qHTS Assay for Antagonists of the Neuropeptide S Receptor: cAMP Signal Transduction | 220,000 compounds, 1% hits | AID 1461, 2008 | Potency, µM (top dose mostly 38.3 µM), hits mostly inhibitors | Q6W5P4 | CHO-NPSR cells, cAMP TR-FRET, antagonist mode; further: nearly all actives have a fitted effect of over 50% in size
Target sequence (Q6W5P4 whole entry, looked up): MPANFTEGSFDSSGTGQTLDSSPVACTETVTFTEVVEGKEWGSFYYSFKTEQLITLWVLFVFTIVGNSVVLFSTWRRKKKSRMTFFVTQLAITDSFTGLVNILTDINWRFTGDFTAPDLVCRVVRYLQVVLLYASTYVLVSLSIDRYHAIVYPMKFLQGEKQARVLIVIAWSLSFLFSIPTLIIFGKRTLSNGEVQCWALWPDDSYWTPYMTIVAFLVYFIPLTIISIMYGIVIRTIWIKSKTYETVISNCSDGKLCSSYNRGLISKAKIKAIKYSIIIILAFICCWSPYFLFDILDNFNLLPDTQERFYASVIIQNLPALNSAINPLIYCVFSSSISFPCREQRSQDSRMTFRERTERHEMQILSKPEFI
HPGD inh – qHTS Assay for Inhibitors of HPGD (15-Hydroxyprostaglandin Dehydrogenase); purified HPGD, NADH fluorescence kinetic, PGE2 substrate; Potency, µM, actives largely listed as inhibitors; 150,000 compounds, 4.3% hits; AID 894, 2007; active means well fitted inhibition curve with a large enough effect, not every such curve was filed as active; inconclusive means small, poorly fitted or top-dose-only effect, or another doubt; inactive means no such curve, though single readings can be large or run the other way
Target sequence (P15428 whole entry, looked up): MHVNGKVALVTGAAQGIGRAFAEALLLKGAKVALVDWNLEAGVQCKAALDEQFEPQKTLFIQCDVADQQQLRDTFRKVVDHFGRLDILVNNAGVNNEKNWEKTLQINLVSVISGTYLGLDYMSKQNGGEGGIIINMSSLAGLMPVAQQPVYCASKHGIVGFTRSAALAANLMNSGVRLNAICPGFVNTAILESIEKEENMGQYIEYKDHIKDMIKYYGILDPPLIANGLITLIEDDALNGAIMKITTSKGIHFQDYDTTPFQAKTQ
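20 nM HPGD preincubated 15 min at room temperature with compound in 50 mM Tris-HCl pH 8, 0.01% Tween 20. Started with 1 mM NAD+ and 30 uM prostaglandin E2; NADH fluorescence (360/450 nm) read 5 times over 30-s intervals, last minus first.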
Tau fibril ThT – qHTS for Inhibitors of Tau Fibril Formation, Thioflavin T Binding | AID 1460, 2008 | Microtubule-associated protein tau (Homo sapiens), P10636 | 270,000 compounds, 2.1% hits | Potency, µM (titrated, usually from 57.4 µM), hits mostly inhibitors | recombinant tau K18 P301L (four-repeat tau fragment), heparin-induced fibrillization, ThT fluorescence; further: nearly all actives have a fitted effect of over 55% in size
Target sequence (P10636 561-689 P618L limits assumed): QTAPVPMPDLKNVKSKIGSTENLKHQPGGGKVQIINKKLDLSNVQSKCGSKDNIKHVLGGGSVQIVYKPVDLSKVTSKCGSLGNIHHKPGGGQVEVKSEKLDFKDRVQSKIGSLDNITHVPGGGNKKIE
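Recombinant human tau K18 fragment […] carrying P301L, 15 uM unlabeled plus 0.24 uM Alexa 594-labeled, was fibrillized with 20 uM heparin in 100 mM sodium acetate pH 7 for 6 hr at 37 C; 30 uM ThT fluorescence read after 1 hr.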
Tau FP inhib – qHTS for Inhibitors of Tau Fibril Formation, Fluorescence Polarization; Microtubule-associated protein tau (Homo sapiens), P10636; K18 P301L tau heparin fibrillization, Alexa594 FP, 6 h; Potency, µM (doses to about 57.7 µM), most hits filed as inhibitors; 280,000 compounds, 0.39% hits; further: nearly all actives have a fitted effect of over 55% in size
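Compound effects on tau fibrillization are measured by Alexa 594 fluorescence polarization (ex 555, em 632 nm). K18 P301L tau is used at 15 uM with 0.24 uM labeled tracer, and 20 uM heparin induces aggregation over 6 hr at 37 C.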
Large screens that a line does not name were inactive; [ ] = another dose, or the depositor's remark. Hits are enriched below; roughly 9.5% of the tested compounds scored in any of these assays. Unless noted, the call rests on the fitted dose curve; in most records, active means well fitted curve in the direction sought with a large enough effect; inconclusive means small, poorly fitted or top-dose-only effect, or another doubt; inactive means no such curve, though single readings can be large; an effect the other way counts as inactive or inconclusive.

CCCC(=O)Nc1ccc2nc(SCC(=O)Nc3ccc(N4CCOCC4)c(Cl)c3)sc2c1	Tau fluor cs 14µM[quencher], ALDH1A1 inh inconclusive, Tau fibril ThT inconclusive
COc1ccc(N2C(=O)CC(N3CCN(c4ccc(S(C)(=O)=O)cc4)CC3)C2=O)cc1 (stereo unspecified)	ALDH1A1 inh 22µM
CCCCCn1c(NC(=O)c2ccco2)c(S(=O)(=O)c2ccc(C)cc2)c2nc3ccccc3nc21	Tau fluor cs inconclusive, ALDH1A1 inh inconclusive, NPSR antag 13µM, HPGD inh inconclusive, Tau fibril ThT inconclusive
O=C(c1cc(-c2ccco2)on1)N1CCN(c2ccccc2)CC1	ALDH1A1 inh 14µM, Tau fibril ThT inconclusive
CCCCc1nc2c(c3c1C[C@H](C)OC3)CN(C(=O)c1cc(I)ccc1F)CC2	none (no result: NPSR antag)
CCOc1ccc(CCNC(=O)c2ccc3[nH]c(C)c(C)c3c2)cc1	Tau fluor cs 25µM[quencher], Tau fibril ThT inconclusive (no result: ALDH1A1 inh, NPSR antag, HPGD inh)
O=C(O)Cc1sc(Nc2ccccc2Cl)nc1-c1ccccc1	none (no result: ALDH1A1 inh, NPSR antag, HPGD inh)
CCC(C(=O)OC)n1cnc2c(nnn2-c2cccc(Cl)c2)c1=O (stereo unspecified)	HPGD inh 20µM
Cn1c(=O)c(-c2cccs2)nc2cnc(N3CCOCC3)nc21	none (no result: Tau fluor cs, NPSR antag, HPGD inh, Tau fibril ThT, Tau FP inhib)
Cn1c(=O)[nH]c(=O)c2c1nc(N1CCCCC1)n2CCCSc1nc2ccccc2s1	ALDH1A1 inh inconclusive, HPGD inh 15.8µM, Tau fibril ThT inconclusive
CCOC(=O)C1=C(N)OC2=C(C(=O)CC(C)(C)C2)C1c1cccnc1 (stereo unspecified)	none
COc1ccccc1C1CC(c2ccccc2)=NN1C(=S)Nc1ccccc1 (stereo unspecified)	none (no result: HPGD inh)
Cc1ccccc1OCCNc1cc(N2CCN(CCO)CC2)ccc1[N+](=O)[O-]	Tau fluor cs inconclusive, HPGD inh inconclusive, Tau fibril ThT 13µM
Cc1cc(C(=O)N2CCCC(C(=O)c3cc(F)ccc3F)C2)c(C)o1 (stereo unspecified)	ALDH1A1 inh 14µM, Tau fibril ThT inconclusive (no result: HPGD inh)
COc1ccc(N/C=C\C(=O)c2ccc(Br)cc2)cc1OC	Tau fibril ThT 3.2µM
O=C(CSc1nnc(-c2ccccn2)n1Cc1ccco1)c1ccccc1	none
CC1N=C2c3ccccc3N=C(SCC(=O)NCCc3ccc(Cl)cc3)N2C1=O (stereo unspecified)	none (no result: ALDH1A1 inh, NPSR antag, HPGD inh)
Cc1cc(CN2CCN(CCC#N)CC2)c(O)c(C2(C)CCCCC2)c1	NPSR antag 10µM
CCC(CC)C1C(C#N)=C(N)Oc2cc(C)oc(=O)c21 (stereo unspecified)	none
Cc1nn2c(=O)cc(COC(=O)c3ccco3)nc2s1	none (no result: ALDH1A1 inh, NPSR antag, HPGD inh)
CCOc1ccc(C(=O)Nc2ccc3c(c2)OCCO3)cc1Br	Tau fluor cs 16µM[quencher], Tau fibril ThT inconclusive (no result: ALDH1A1 inh, NPSR antag, HPGD inh)
CCCN(CCC)S(=O)(=O)c1ccc(NC(=O)c2cc(C(=O)OC)cc([N+](=O)[O-])c2)cc1	Tau fluor cs 8.9µM[quencher]
N#CC12COC3(CCCCC3C1(C#N)C#N)OC2=N (stereo unspecified)	Tau fibril ThT 14.1µM, Tau FP inhib inconclusive (no result: ALDH1A1 inh, HPGD inh)
CC(=O)c1cccc(N(CC(=O)N2CCCC2)S(C)(=O)=O)c1	ALDH1A1 inh 25µM
CC1CCN(c2nc3c(c(=O)n(C)c(=O)n3C)n2CCSc2nc3ccccc3s2)CC1	ALDH1A1 inh inconclusive
CCOC(=O)C1=C(C)N=c2s/c(=C\c3ccc(OC(C)=O)c(OCC)c3)c(=O)n2C1/C=C/c1ccccc1 (stereo unspecified)	Tau fibril ThT inconclusive
CC(=O)c1ccc(-c2ccc(/C=C(/Sc3n[nH]c(C)n3)C(=O)O)o2)cc1	Tau fluor cs inconclusive, Tau fibril ThT 1µM (no result: HPGD inh)
COc1ccc(O[C@H]2C=C[C@@H](c3ccccc3)O[C@@H]2COC(=O)CC/C(C)=N/OC[C@@H](O)[C@H]2O[C@@H]3OC(C)(C)O[C@@H]3[C@H]2O)cc1	none
CS/C(=C\[N+](=O)[O-])Nc1ccccc1	ALDH1A1 inh inconclusive, Tau fibril ThT inconclusive, Tau FP inhib inconclusive
NC(=O)NC(N)=O	none (no result: Tau fluor cs, NPSR antag, Tau fibril ThT, Tau FP inhib)
Cc1ccc(C)c(NC(=S)NC(NC(=O)OCc2ccccc2)C(Cl)(Cl)Cl)c1 (stereo unspecified)	Tau FP inhib inconclusive
O=C(NCC1CCCCC1)c1cc([N+](=O)[O-])ccc1N1CCOCC1	ALDH1A1 inh inconclusive (no result: HPGD inh)
CCCCN(CC)S(=O)(=O)c1ccc(C(=O)N(CCCN(C)C)c2nc3cc(C)cc(C)c3s2)cc1	NPSR antag 10µM, Tau fibril ThT inconclusive (no result: HPGD inh)
COc1cccc(/C=N/NC(=O)c2ccc3nc[nH]c3c2)c1	Tau fibril ThT inconclusive (no result: ALDH1A1 inh, HPGD inh)
O=C(COC(=O)c1cc(-c2ccccc2)nc2ccccc12)Nc1ccc2c(c1)OCO2	Tau fluor cs inconclusive, Tau FP inhib inconclusive
O=Nc1c(-c2cccc([N+](=O)[O-])c2)nc2ncccn12	NPSR antag inconclusive, Tau fibril ThT 4µM, Tau FP inhib 6.3µM (no result: ALDH1A1 inh, HPGD inh)
COc1cccc(C2CC(=O)N3CN(c4ccccc4F)CSC3=C2C#N)c1 (stereo unspecified)	ALDH1A1 inh 25µM, HPGD inh inconclusive, Tau fibril ThT inconclusive
CCCC(=O)NC(NC(=S)Nc1ccc(S(N)(=O)=O)cc1)C(Cl)(Cl)Cl (stereo unspecified)	none
CCOC(=O)c1ccc(NC(=O)Nc2ccc(OC)c(OC)c2)cc1	Tau fluor cs 13µM[quencher], Tau fibril ThT inconclusive, Tau FP inhib inconclusive
Cc1ccnc2nc(C(=O)OCCOc3ccc(F)cc3)nn12	none (no result: HPGD inh)
Cc1ccc(-n2c(C)cc(C)c(C#N)c2=O)cc1Cl	none
CC1CN(S(=O)(=O)c2cccc(C(=O)OCC(=O)c3cccs3)c2)CC(C)O1 (stereo unspecified)	ALDH1A1 inh inconclusive
COc1ccccc1N1CCN(C(=O)c2cc(-c3ccco3)on2)CC1	ALDH1A1 inh inconclusive
COc1ccc(Cc2nn3c(Cn4nnc5ccccc54)nnc3s2)cc1	ALDH1A1 inh 11.2µM, HPGD inh 22.4µM
Cn1cc([N+](=O)[O-])c(C(=O)Nc2ccn(Cc3c(F)c(F)cc(F)c3F)n2)n1	none
Fc1ccc(Nc2ncnc3onc(-c4ccc(Cl)cc4)c23)cc1Cl	Tau fluor cs inconclusive (no result: ALDH1A1 inh, NPSR antag, HPGD inh)
COc1cc(/C=C2/CCC/C(=C\c3cc(O)c(OC)c(Cl)c3)C2=O)cc(Cl)c1O	Tau fluor cs inconclusive, ALDH1A1 inh 14µM, NPSR antag 7.9µM, Tau fibril ThT 11µM, Tau FP inhib inconclusive

High-throughput results (PubChem)
